Measurements: PubChem BioAssay (NCATS)
Results filed as inconclusive are left out. Values without a mark were called inactive. Activity calls are given as the source filed them. Calls follow the shape of the dose curve; as a rule, active = well fitted inhibition curve with a large enough effect; inconclusive = small, poorly fitted or top-dose-only effect; inactive = no such curve, though single readings can be large or run the other way.

assay: Primary qHTS for inhibitors of nuclear receptor binding SET domain protein 2 (NSD2) in an RCH-ACV wild type WT cells (2C) (AID 1645877); conditions: RCH-ACV (leukaemia line) NSD2 WT (2C) viability, CellTiter-Glo, 72 h; series mostly up to 44.9 µM; activity change, negative = cell killing: at the top concentration; also: nearly all actives have a fitted effect of over 70% in size
% is scaled to controls: 0 for no effect and ±100 for the full control effect; potency is read from the fitted curve at half-maximal effect.

Row | SMILES | activity change, negative = cell killing | Potency | outcome
1 | O=C(/C=C/c1ccccc1)OC[C@H]1O[C@@H](OC(=O)c2cc(O)c(O)c(O)c2)[C@H](O)[C@@H](O)[C@@H]1O | 2.24% [at 17.3 µM] |  | 
2 | COC(=O)C1C(O)CCC2CN3CCc4c([nH]c5ccccc45)C3CC21 (stereo not drawn) | -5.58% |  | 
3 | CC1=C[C@H]2[C@@H](CC1=O)[C@H](C)C[C@H](O)[C@H]2C(C)C | -47.4% |  | 
4 | CC1CC2(O)OC(=O)C3=C2C(CCC3)[C@@]12C[C@@H](c1ccoc1)OC2=O (stereo partly drawn) | -29.8% |  | 
5 | COc1ccc(S(=O)(=O)Nc2nc(-c3cccc([N+](=O)[O-])c3)cs2)cc1OC | -4.93% |  | 
6 | COc1cc2c(cc1O)C(c1ccc(O)cc1)C(C)C(C)C2 (stereo not drawn) |  | 18.3 µM (active) | 
7 | C=C(CO)C(=O)O[C@H]1C[C@@]23O[C@@H]2CC/C(=C/[C@H]2OC(=O)C(=C)[C@H]12)CO[C@H]3O |  | 8.98 µM (active) | 
8 | C/C=C1/CC2C(=O)Nc3cc(O)c(OC)cc3C(=O)N2C1 (stereo not drawn) |  | 10.1 µM (active) | 
9 | COc1c(C)c(OCC(O)C(C)(C)O)cc2c1CNC2=O (stereo not drawn) | -10.1% |  | 
10 | C[C@H]1CC[C@@]2(OC1)O[C@H]1CC3C4CC[C@H]5C[C@@H](O)CC[C@]5(C)C4CC(=O)[C@]3(C)[C@H]1[C@@H]2C (stereo partly drawn) | -1.31% [at 17.3 µM] |  | 
11 | O=C(O)CCc1ccc(NCc2cccc3c2CCCN3CCOc2ccccc2)cc1F | -10.8% |  | 
12 | CCc1nnc(NS(=O)(=O)c2ccc(NC(=S)NC(=O)/C=C/c3ccc(F)cc3)cc2)s1 |  |  | inactive
13 | N=C(N)c1ccc2nc(-c3cc(CC(=O)NC(CC(=O)O)C(=O)O)cc(-c4cc(S(N)(=O)=O)ccc4O)c3O)[nH]c2c1 (stereo not drawn) |  |  | inactive
